How the values were obtained:
Test in all cases: DAPPL (digital affinity profiling via proximity ligation, sequencing); 10 mM Tris-HCl pH 7.5, 50 mM NaCl, 1 mM DTT, 4% glycerol, room temperature, 30 min; GST-TFs on glutathione beads, 16-mer random dsDNA library, 0.1% formaldehyde crosslink after washing; high values mean tight binding
Conditions in all cases: protein: recombinant; tags: N-terminal GST; dsDNA, one strand shown
ELK1 = biological target: T1, ELK1 (Homo sapiens, UniProt P19419 1-428)
T1 sequence: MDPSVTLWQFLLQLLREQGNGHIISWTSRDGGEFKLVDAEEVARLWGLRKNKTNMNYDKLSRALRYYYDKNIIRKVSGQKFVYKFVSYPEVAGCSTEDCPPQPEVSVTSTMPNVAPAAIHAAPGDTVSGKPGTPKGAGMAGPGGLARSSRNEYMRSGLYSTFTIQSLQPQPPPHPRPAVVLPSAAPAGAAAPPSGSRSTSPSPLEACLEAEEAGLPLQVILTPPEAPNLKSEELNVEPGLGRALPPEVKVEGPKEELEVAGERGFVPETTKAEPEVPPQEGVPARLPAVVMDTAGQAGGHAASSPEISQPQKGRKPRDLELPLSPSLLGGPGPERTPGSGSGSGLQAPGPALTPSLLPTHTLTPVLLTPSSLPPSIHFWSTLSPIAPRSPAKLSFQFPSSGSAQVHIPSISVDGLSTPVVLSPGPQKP
Summary of the method: (§1)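 Binding signal is each hexamer's read frequency for a factor divided by its frequency in the tag-only sample. The factors were GST-fused human transcription factors from yeast, captured on glutathione beads, DNA-barcoded and pooled with that sample. Pools were incubated with 200 nmole of a random double-stranded 16-mer DNA library in Tris/NaCl/DTT/glycerol buffer at room temperature for 30 min, then washed, crosslinked with 0.1% formaldehyde, proximity-ligated with BsaI/T4 ligase (1 h, 37 °C), PCR-amplified and sequenced on an Illumina NextSeq500.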

GABPA = biological target: T2, GABPA (Homo sapiens, UniProt Q06546 1-454)
T2 sequence: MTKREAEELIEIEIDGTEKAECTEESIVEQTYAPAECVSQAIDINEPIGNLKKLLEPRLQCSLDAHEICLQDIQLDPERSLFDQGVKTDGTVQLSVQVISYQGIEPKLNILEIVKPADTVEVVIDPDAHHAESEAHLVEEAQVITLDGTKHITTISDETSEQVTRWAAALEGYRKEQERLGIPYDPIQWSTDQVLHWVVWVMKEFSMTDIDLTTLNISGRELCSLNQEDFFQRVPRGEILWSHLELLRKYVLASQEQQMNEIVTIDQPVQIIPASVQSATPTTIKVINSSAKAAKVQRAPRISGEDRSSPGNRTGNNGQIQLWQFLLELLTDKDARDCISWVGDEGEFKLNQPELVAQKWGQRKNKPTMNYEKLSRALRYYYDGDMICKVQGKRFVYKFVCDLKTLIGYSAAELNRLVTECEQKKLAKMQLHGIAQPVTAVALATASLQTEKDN
Summary of the method: as §1

ERG = biological target: T3, ERG (Homo sapiens, UniProt P11308 1-479)
T3 sequence: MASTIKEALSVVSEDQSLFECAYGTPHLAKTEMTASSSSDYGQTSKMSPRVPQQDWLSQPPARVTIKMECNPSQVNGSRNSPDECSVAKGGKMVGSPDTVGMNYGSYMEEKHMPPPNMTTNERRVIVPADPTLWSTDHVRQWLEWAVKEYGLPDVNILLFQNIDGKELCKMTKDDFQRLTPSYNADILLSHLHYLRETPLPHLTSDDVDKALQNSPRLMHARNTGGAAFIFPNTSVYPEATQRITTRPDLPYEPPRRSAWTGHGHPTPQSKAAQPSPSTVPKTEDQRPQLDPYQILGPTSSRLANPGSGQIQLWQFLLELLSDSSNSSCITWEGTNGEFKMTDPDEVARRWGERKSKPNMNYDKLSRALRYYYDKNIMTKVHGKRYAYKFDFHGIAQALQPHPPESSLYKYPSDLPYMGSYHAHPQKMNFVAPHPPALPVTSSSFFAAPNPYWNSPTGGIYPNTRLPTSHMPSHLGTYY
Summary of the method: as §1

ELF1 = ELF1 (Homo sapiens, UniProt P32519 1-619)
Summary of the method: as §1

EHF = biological target: T4, EHF (Homo sapiens, UniProt Q9NZC4 1-300)
T4 sequence: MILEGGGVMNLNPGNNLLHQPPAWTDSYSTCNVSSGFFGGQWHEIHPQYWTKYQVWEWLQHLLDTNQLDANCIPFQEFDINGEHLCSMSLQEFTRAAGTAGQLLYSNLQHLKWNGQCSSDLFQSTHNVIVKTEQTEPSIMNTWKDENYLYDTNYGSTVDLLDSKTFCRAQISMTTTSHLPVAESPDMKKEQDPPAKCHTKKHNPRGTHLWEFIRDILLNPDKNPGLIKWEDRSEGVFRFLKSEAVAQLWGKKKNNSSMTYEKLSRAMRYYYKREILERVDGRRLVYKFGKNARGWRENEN
Summary of the method: as §1

SPIB = SPIB (Homo sapiens, UniProt Q01892 1-262)
Summary of the method: as §1

FEV = biological target: T5, FEV (Homo sapiens, UniProt Q99581 1-238)
T5 sequence: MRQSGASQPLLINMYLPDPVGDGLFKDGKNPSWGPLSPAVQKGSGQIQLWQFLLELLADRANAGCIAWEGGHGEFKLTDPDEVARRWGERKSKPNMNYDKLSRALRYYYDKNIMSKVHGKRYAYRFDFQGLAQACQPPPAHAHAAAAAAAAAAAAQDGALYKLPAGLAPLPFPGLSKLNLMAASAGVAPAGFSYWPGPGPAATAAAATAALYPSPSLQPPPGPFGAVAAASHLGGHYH
Summary of the method: as §1

ETV5 = ETV5 (Homo sapiens, UniProt P41161 1-510)
Summary of the method: as §1

ELF4 = ELF4 (Homo sapiens, UniProt Q99607 1-663)
Summary of the method: as §1

ELK4 = biological target: T6, ELK4 (Homo sapiens, UniProt P28324-2 1-405)
T6 sequence: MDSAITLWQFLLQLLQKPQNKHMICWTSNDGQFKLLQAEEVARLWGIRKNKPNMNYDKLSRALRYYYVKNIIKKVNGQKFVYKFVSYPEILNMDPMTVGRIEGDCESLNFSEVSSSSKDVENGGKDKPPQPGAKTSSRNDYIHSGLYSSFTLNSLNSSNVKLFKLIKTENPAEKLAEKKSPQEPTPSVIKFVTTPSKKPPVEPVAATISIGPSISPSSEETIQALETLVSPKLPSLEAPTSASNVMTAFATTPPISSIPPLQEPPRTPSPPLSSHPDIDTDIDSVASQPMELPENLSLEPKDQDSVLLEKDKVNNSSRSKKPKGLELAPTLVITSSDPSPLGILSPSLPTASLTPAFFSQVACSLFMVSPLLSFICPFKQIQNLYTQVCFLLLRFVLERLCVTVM
Summary of the method: as §1

Chain of ETV5 (P41161 whole entry): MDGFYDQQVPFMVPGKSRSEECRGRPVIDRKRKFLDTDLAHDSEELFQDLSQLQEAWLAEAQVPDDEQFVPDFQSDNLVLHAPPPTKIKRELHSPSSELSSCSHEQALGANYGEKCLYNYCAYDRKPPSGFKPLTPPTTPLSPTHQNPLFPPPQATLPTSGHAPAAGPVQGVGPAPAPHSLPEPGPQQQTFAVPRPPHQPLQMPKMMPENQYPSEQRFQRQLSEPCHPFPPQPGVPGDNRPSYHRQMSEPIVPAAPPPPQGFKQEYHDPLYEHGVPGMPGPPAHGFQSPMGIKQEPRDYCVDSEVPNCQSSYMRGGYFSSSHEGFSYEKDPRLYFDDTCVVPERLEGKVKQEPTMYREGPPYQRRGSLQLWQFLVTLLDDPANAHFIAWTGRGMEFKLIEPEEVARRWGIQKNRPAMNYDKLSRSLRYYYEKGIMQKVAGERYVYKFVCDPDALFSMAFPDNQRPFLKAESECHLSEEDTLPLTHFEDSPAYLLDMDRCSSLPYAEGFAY
Chain of ELF4 (Q99607 whole entry): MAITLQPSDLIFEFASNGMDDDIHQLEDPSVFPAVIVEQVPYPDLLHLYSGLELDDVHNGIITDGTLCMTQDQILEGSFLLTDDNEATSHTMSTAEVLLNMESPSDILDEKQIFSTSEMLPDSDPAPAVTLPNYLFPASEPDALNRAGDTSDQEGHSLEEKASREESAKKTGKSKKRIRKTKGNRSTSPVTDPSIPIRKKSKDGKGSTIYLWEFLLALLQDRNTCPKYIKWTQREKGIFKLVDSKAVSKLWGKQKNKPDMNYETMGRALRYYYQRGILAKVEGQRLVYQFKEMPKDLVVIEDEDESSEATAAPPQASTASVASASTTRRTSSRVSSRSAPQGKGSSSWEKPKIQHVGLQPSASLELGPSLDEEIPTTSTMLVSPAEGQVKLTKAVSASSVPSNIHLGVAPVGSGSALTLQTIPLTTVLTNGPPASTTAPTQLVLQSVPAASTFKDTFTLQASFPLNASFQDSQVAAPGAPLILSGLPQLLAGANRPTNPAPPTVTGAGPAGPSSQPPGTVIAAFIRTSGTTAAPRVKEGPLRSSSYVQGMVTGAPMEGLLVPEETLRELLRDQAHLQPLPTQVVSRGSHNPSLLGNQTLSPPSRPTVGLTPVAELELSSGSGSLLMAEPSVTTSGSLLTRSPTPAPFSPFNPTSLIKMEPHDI
Chain of SPIB (Q01892 whole entry): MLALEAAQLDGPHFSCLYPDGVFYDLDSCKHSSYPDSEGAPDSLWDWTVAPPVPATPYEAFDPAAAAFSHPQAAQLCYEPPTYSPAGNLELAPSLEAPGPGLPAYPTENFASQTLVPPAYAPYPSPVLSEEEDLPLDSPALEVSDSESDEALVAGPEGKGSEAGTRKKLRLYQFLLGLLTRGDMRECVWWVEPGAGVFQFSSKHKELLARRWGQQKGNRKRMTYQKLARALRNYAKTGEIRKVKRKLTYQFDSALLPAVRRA
Chain of ELF1 (P32519 whole entry): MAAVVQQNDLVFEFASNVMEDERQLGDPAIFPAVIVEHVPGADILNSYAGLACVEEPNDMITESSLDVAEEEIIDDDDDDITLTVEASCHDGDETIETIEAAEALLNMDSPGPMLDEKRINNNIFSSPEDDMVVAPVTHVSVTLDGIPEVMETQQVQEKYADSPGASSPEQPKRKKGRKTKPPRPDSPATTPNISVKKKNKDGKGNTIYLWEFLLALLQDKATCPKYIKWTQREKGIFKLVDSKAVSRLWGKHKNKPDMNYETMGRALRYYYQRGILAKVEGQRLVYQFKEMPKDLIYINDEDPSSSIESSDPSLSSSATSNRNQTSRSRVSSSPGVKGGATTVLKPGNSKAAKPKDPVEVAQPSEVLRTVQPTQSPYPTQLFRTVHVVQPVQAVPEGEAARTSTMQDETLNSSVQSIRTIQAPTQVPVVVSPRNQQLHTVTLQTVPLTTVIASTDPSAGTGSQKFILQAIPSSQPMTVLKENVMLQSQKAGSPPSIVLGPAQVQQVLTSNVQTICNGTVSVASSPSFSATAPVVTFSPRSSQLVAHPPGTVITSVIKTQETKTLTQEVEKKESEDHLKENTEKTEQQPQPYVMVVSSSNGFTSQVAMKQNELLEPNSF

CGTAAA
binding signal (ELK1): 1.12 fold enrichment (6-mer frequency, TF over GST control)
binding signal (GABPA): 1.23 fold enrichment (6-mer frequency, TF over GST control)
binding signal (ERG): 1.13 fold enrichment (6-mer frequency, TF over GST control)
binding signal (ELF1): 1.07 fold enrichment (6-mer frequency, TF over GST control)
binding signal (EHF): 1.13 fold enrichment (6-mer frequency, TF over GST control)
binding signal (SPIB): 1.08 fold enrichment (6-mer frequency, TF over GST control)
binding signal (FEV): 1.04 fold enrichment (6-mer frequency, TF over GST control)
binding signal (ETV5): 1.14 fold enrichment (6-mer frequency, TF over GST control)
binding signal (ELF4): 1.11 fold enrichment (6-mer frequency, TF over GST control)
binding signal (ELK4): 1.05 fold enrichment (6-mer frequency, TF over GST control)

Reference: publication PMC7862700, “An all-to-all approach to the identification of sequence-specific readers for epigenetic DNA modifications on cytosine”
